Unmarked numbers belong to inactive results.
System: Caenorhabditis elegans L1 (N2)
Experiment: survival and reproduction score of C. elegans L1 (0: 0-10 living worms, 1: 11-20, 2: 21-50, 3: >50, 4: overgrown) (score 0-4); higher = more worms, less nematicidal, active = 1 or less; extreme values may be limits of the assay
Conditions: 60 µM; 6 days; temperature: 20 °C
How it was run: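 Synchronized C. elegans N2 L1s (about 20 per well) were grown in 96-well plates in liquid NGM with E. coli HB101 and compound at 60 µM final (0.6% v/v DMSO), shaken sealed at 200 rpm and 20 °C for 6 days. The ordinal score for survival and reproduction counted living worms per well under a dissection microscope. The scale ran 0 (0–10 worms) to 4 (overgrown, starved), averaged over two biological replicates.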

Row | SMILES | survival and reproduction score
1 | Cn1c(SCc2nc(-c3ccccc3)no2)nnc1-c1ccco1 | 0 (active)
2 | Cc1cc(Cl)ccc1OCc1nc(-c2cccnc2)no1 | 4
3 | CCOc1nc(-c2ccc(C)cc2)ccc1-c1noc(-c2ccncc2)n1 | 4
4 | N#Cc1ccc(CSc2nnc(-c3ccccc3)o2)cc1 | 4
5 | CCOc1nc(C)ccc1-c1noc(-c2ccccc2F)n1 | 4
6 | Cc1cccc(-c2noc(COc3ccccc3Cl)n2)c1 | 4
7 | COc1cccc(OCc2nc(-c3cccc(C)c3)no2)c1 | 4
8 | Fc1ccc(OCc2nc(-c3ccc(Br)cc3)no2)cc1 | 3
9 | O=C(CSc1nnc(-c2ccccc2)o1)Nc1ccc(Br)cc1F | 4
10 | CCOC(=O)c1sc(NC(=O)CSc2nnc(-c3ccc(Cl)cc3)o2)c(C#N)c1C | 4
11 | Cc1nnc(CSc2nnc(-c3ccc(Cl)cc3)o2)o1 | 4
12 | O=C(CSc1nnc(-c2cccc(Br)c2)o1)c1ccc2c(c1)CCCC2 | 4
13 | CCOc1ccccc1-c1nnc(SCc2ccccc2)o1 | 4
14 | O=C(Nc1ccc(-c2noc(-c3ccc(F)cc3)n2)cc1)c1ccc(Br)o1 | 1 (active)
15 | Cc1ccc(-c2noc(-c3cccc(C)c3)n2)cc1 | 0 (active)
16 | COc1ccc(Cl)cc1-c1noc(COc2ccccc2)n1 | 4
17 | Cc1ccccc1OCc1nc(-c2ccc(Br)cc2)no1 | 4
18 | Cc1cc(Cl)ccc1OCc1nc(-c2ccccc2)no1 | 4
19 | Clc1ccc(OCc2nc(-c3ccc(Br)o3)no2)cc1 | 3.5

Row | SMILES | survival and reproduction score
20 | Cn1c(SCc2nnc(-c3ccccc3)o2)nnc1-c1ccco1 | 4
21 | Brc1cccc(-c2nc(-c3ccncc3)no2)c1 | 1 (active)
22 | Cc1ccc(C)c(OCc2nc(-c3cccnc3)no2)c1 | 4
23 | CCc1ccc(OCc2nc(-c3cccnc3)no2)cc1 | 4
24 | Clc1cccc(OCc2nc(-c3ccncc3)no2)c1 | 3.5
25 | O=C(Nc1ccccc1-c1nc(-c2ccncc2)no1)c1ccccc1Cl | 4
26 | Cc1cc(C)cc(OCc2nc(-c3ccccc3Cl)no2)c1 | 4
27 | Cc1ccc(-c2nnc(SCc3c(C)cc(C)cc3C)o2)cc1 | 4
28 | CCOc1nc(C)ccc1-c1noc(-c2cccc(C)c2)n1 | 4
29 | COc1ccc(-c2noc(COc3ccc(C)c(C)c3)n2)cc1 | 4
30 | O=C(Nc1ccccc1-c1nc(-c2ccncc2)no1)c1ccc(Cl)cc1 | 4
31 | COc1ccc(-c2noc(COc3ccc4c(c3)CCCC4)n2)cc1 | 4
32 | Cc1ccc(-c2nc(-c3ccc(C(F)(F)F)cc3)no2)cc1 | 0 (active)
33 | O=C(CSc1nnc(-c2ccccc2Cl)o1)Nc1nccs1 | 4
34 | COc1nc(C)ccc1-c1noc(-c2ccc(C)cc2)n1 | 4
35 | Clc1cc(Br)ccc1OCc1nc(-c2ccccn2)no1 | 4
36 | Brc1ccc(-c2noc(-c3cccs3)n2)cc1 | 0 (active)
37 | CCC(=O)Nc1ccccc1-c1nc(-c2ccncc2)no1 | 1 (active)
38 | Fc1ccc(-c2nc(-c3ccc(Br)cc3)no2)cc1 | 3

From the supplement of paper PMC11219838
